Source: PubChem BioAssay (National Center for Advancing Translational Sciences (NCATS))
Sampled rows, rich in hits. Any-hit rate of the full collection: about 20%.
Shiga toxin inh – blocks Shiga toxin action in Vero cells; hit rate 9.2% among 290,000; inhibition, % at 38.7 µM; Vero cells, Shiga toxin protein synthesis inhibition reporter; in the data active = inhibition mostly above about 28%, no sharp cut-off; inactive = mostly below about 43%; note: 0% is about no effect
HCMV inh – inhibitors of human cytomegalovirus; HFF cells, HCMV-luciferase reporter, 72 h; active compounds read low; activity change, negative = inhibition, % at 57.5 µM; hit rate 4.5% among 410,000; in the data active = activity change below about -60%; inconclusive = no clear call, values can overlap the other calls; inactive = above about -39%; note: % is set by controls: 0 for no effect and ±100 for the full control effect
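Two compound doses tested in HFFs infected with HCMV-luciferase, MOI 1 PFU/cell, 72 h at 37C. Lysate luminescence read with OneGlo; data normalized against buffer-only and 10uM Salinomycin inhibitor controls.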
Pf growth 48h – inhibits P. falciparum growth in the first generation, 48 h; P. falciparum luciferase growth in erythrocytes, 48 h; Potency, µM (highest dose often 28.7 µM), inactives show at the highest dose activity change, negative = inhibition, usual class: inhibitors; hit rate 5.9% among 310,000; note: potency is the fitted concentration of half-maximal effect; % is set by controls: 0 for no effect and ±100 for the full control effect
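Growth was read as firefly luciferase luminescence after a 48 h, 37 C, 5% CO2 exposure of compounds to reporter-bearing P. falciparum cultures (0.1% parasitemia, 2% hematocrit final) in Albumax-supplemented RPMI 1640.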
Cycloheximide cs – counter-screen hit for Shiga toxin inhibitors, cycloheximide. cell reporter, cycloheximide protein synthesis inhibition counterscreen. max response, %. hit rate 12% among 300,000. AID 2314; in the data active = max response mostly above about 13%, no sharp cut-off; inactive = mostly below about 14%; note: read at 38.3 µM for the half of the compounds with a filed dose; 0% is about no effect
Pf growth 96h – inhibits malaria parasite growth, 96 h; P. falciparum luciferase reporter growth, 96 h; Potency, µM (top dose mostly 28.7 µM), without a hit: at the top dose activity change, negative = inhibition, most hits filed as inhibitors; hit rate 6.9% among 320,000; note: potency is the fitted concentration of half-maximal effect; % is set by controls: 0 for no effect and ±100 for the full control effect
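Delayed-death screen, second-generation endpoint: infected erythrocytes, 2% hematocrit, 0.05% parasitemia final; 96 hours at 37 C, 5% CO2; luciferase detection reagent; luminescence decrease equals reduced growth.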
Numbers without * were called inactive; ! = not confirmed by another sample. Unless noted, calls come from the whole dose curve; as a rule, active = well fitted inhibition curve with a large enough effect; inconclusive = small, poorly fitted or top-dose-only effect, or another doubt; inactive = no such curve, though single readings can be large or run the other way.

Results for C=CCN1CC(c2nc3ccccc3n2Cc2cccc3ccccc23)CC1=O (centres undefined) ?
Shiga toxin inh: -21; HCMV inh: -22; Pf growth 48h: inconclusive; Cycloheximide cs: -5; Pf growth 96h: 12µM*

What do the screens show for `CN1CCN(C(=O)c2ccc(N(Cc3ccc(Cl)cc3)S(C)(=O)=O)cc2)CC1`?
Shiga toxin inh: -5; HCMV inh: -15; Pf growth 48h: 2%; Cycloheximide cs: 8; Pf growth 96h: inconclusive

How did COc1ccc(-c2noc(CN(C)C(=O)c3ccco3)n2)cc1 do in these assays?
Shiga toxin inh: 35; HCMV inh: -12; Pf growth 48h: 19%; Cycloheximide cs: 23; Pf growth 96h: 12%

What do the screens show for `CC(=O)Nc1ccc(NC(=O)CCCc2c[nH]c3ccccc23)cc1`?
Shiga toxin inh: -19; HCMV inh: 13; Pf growth 48h: 111%; Cycloheximide cs: 1; Pf growth 96h: 13%

Results for COc1cc2c3c(c1OC)-c1cc4c(cc1CC3(C#N)N(C(=O)c1ccccc1)CC2)OCO4 (centres undefined) ?
HCMV inh: 163

What do the screens show for `Cn1c(O)c(N=NC(=O)c2cccc(S(=O)(=O)N3CCCCC3)c2)c2ccccc21`?
Shiga toxin inh: -7; HCMV inh: -16; Pf growth 48h: 10µM*; Cycloheximide cs: -1; Pf growth 96h: 7.4µM*

Results for Fc1ccc(-c2cc(-c3ccccc3)nc(-n3cccn3)n2)cc1 ?
Shiga toxin inh: -11; HCMV inh: -61*; Pf growth 48h: -12%; Cycloheximide cs: -1; Pf growth 96h: 4%

Results for CC(=O)N1CC(=O)N=C1SCC(=O)Nc1nc(C)c(-c2ccccc2)s1 ?
Shiga toxin inh: 37*; HCMV inh: 59; Pf growth 48h: -79%; Cycloheximide cs: 33*; Pf growth 96h: -25%

What do the screens show for `Cc1cc(Cl)c(S(=O)(=O)NCc2ccccc2)cc1OCC(N)=O`?
Shiga toxin inh: 3; HCMV inh: -23; Cycloheximide cs: -6; Pf growth 96h: -28%

What do the screens show for `CC1CCN(c2oc(-c3ccccc3Cl)nc2C#N)CC1`?
Shiga toxin inh: 99*; HCMV inh: -8; Pf growth 48h: 75%; Cycloheximide cs: 37*; Pf growth 96h: 74%

How did CN1CCN(c2ccc(NC(=O)c3ccccc3Br)cc2)CC1 do in these assays?
Shiga toxin inh: active; HCMV inh: 27; Pf growth 48h: 91%; Cycloheximide cs: 18*; Pf growth 96h: 0%

How did CCOC(=O)CNc1ccc2c(c1)OCO2 do in these assays?
Shiga toxin inh: -5; HCMV inh: -24; Pf growth 48h: inconclusive; Cycloheximide cs: 15; Pf growth 96h: 228%

What do the screens show for `COc1ccc(CNC(=O)CSc2cccc3cccnc23)cc1`?
Shiga toxin inh: 11; HCMV inh: 12; Pf growth 48h: -7%; Cycloheximide cs: 12; Pf growth 96h: 5%

How did Cc1ccccc1CCNC(=O)c1ccc2c(c1)c(C)c(C)n2Cc1ccccc1 do in these assays?
HCMV inh: 0

Results for Cc1ccc2nc(-c3ccccc3)c(NC(=O)c3ccco3)n2c1 ?
Shiga toxin inh: 26; HCMV inh: 45; Pf growth 48h: 44%; Cycloheximide cs: -1; Pf growth 96h: -28%

Results for CCOC(=O)C1=C(c2ccccc2)NC(=O)NC1c1ccc(O)c(Cl)c1 (centres undefined) ?
Shiga toxin inh: -7; HCMV inh: -102*; Pf growth 48h: -23%; Cycloheximide cs: -9; Pf growth 96h: inconclusive

What do the screens show for `CCC(=O)N1CCCC(C(=O)NCc2ccc(C(C)C)cc2)CC1` (centres undefined)?
HCMV inh: -7

How did CCOc1nc2cnccc2n(CC(=O)Nc2cccc(C)c2)c1=O do in these assays?
Shiga toxin inh: -4; HCMV inh: -38; Pf growth 48h: 6%; Cycloheximide cs: 6; Pf growth 96h: 13%

How did CCOC(=O)c1nc(Nc2ccc(Cl)cc2)c2c(C)noc2n1 do in these assays?
HCMV inh: 5

How did Brc1ccc(OCc2nc3ccccc3[nH]2)cc1 do in these assays?
Shiga toxin inh: 94*; HCMV inh: 102; Pf growth 48h: 143%; Cycloheximide cs: 55*; Pf growth 96h: 169%

Results for O=C(O)c1ccc(-c2nc3scc(-c4ccccc4)c3c(=O)[nH]2)cc1 ?
Shiga toxin inh: -10; HCMV inh: 25; Pf growth 48h: -7%; Cycloheximide cs: -2; Pf growth 96h: 19%

How did Cc1ccccc1NC(=O)C(C)OC(=O)CNS(=O)(=O)c1ccc(C#N)cc1 (centres undefined) do in these assays?
HCMV inh: -24; Pf growth 48h: inconclusive; Pf growth 96h: 16%

How did CCCN(CC1CC1)C(=S)NC(=O)c1ccccc1C do in these assays?
HCMV inh: -11

Results for CCC(C)N1CCC(Oc2ccc(C(=O)NCc3ccccn3)cc2)CC1 (centres undefined) ?
Shiga toxin inh: -11; HCMV inh: -34; Pf growth 48h: -10%; Cycloheximide cs: 2; Pf growth 96h: 10µM*

How did CN=c1scc(C)n1/N=C/c1ccc(O)cc1O do in these assays?
Shiga toxin inh: 30*; HCMV inh: 16; Pf growth 48h: 108%; Cycloheximide cs: 25*; Pf growth 96h: -25%

How did O=C(C1CCC(=O)N(C2CCCC2)C1)N1CCN(c2ccccc2Cl)CC1 (centres undefined) do in these assays?
Shiga toxin inh: -2; HCMV inh: -4; Pf growth 48h: -16%; Cycloheximide cs: 11; Pf growth 96h: 27%

How did O=C(NCC(c1ccco1)N1CCOCC1)c1ccccc1 (centres undefined) do in these assays?
HCMV inh: -19; Pf growth 48h: inconclusive; Pf growth 96h: 25%

How did COc1ccc(NC(=O)CSc2nc3nc(C)c(Cc4ccccc4)c(C)n3n2)cc1OC do in these assays?
HCMV inh: -66*

What do the screens show for `COc1ccc(-c2[nH]c(-c3cccc(OC)c3)nc2SCC(=O)NC2CCCC2)cc1`?
Shiga toxin inh: -7; HCMV inh: -26; Pf growth 48h: -20%; Cycloheximide cs: -2; Pf growth 96h: 3.3µM*

What do the screens show for `COc1cccc(C(=O)c2cn(CC(=O)Nc3ccc4c(c3)OCCO4)c3nc(C)ccc3c2=O)c1`?
HCMV inh: 19

Results for COc1cccc(C(=O)COc2cccc(NC(=O)c3ccco3)c2)c1 ?
Shiga toxin inh: 15; HCMV inh: -17; Pf growth 48h: 0%; Cycloheximide cs: 5; Pf growth 96h: -4%

Results for CCOc1cc(/C=C2\N=C3CCCCCN3C2=O)ccc1O ?
Shiga toxin inh: 97*; HCMV inh: -20; Pf growth 48h: 94%; Cycloheximide cs: 36*; Pf growth 96h: -1%

How did Cc1sc2ncn(CC(=O)Nc3ccc(C(F)(F)F)cc3)c(=O)c2c1S(=O)(=O)N1CCN(C)CC1 do in these assays?
HCMV inh: 1

How did COc1ccc(-c2noc(CN(C(=O)c3c(-c4ccccc4Cl)noc3C)C(C)C)n2)cc1 do in these assays?
Shiga toxin inh: 15; HCMV inh: 38; Pf growth 48h: 10µM*; Cycloheximide cs: -1
